Source: PubChem BioAssay (NCI)
Where “and” joins values, the source holds several entries; their conditions need not be identical. Equal values may be shown once. About 79,000 compounds went through this panel and 15% of them were active in at least one assay; those are over-represented in the sample as a whole. Some structures have more than one record in an assay (separate samples or runs), and their calls can disagree. Calls of active or inactive are those of the source. No stated cut-off is given here; in the data, active means growth inhibition above about 70%; inactive means the rest.

How the values were obtained:
[1] = NCI Yeast Anticancer Drug Screen. Data for the rad50 strain (AID 155);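 further: 0% = growth of vehicle-only cultures of the same strain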; settings: S. cerevisiae rad50 strain growth inhibition, stronger effect = higher value
Procedure, shortened: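 Growth of the mutant yeast was measured after compound exposure and referenced to vehicle-treated cultures.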

[2] = NCI Yeast Anticancer Drug Screen. Data for the mec2-1 strain (AID 157); settings: S. cerevisiae mec2-1 strain, stronger effect = higher value
Procedure, shortened: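 mec2-1 yeast strain, carrying an alteration in DNA damage repair or cell cycle control, was exposed to compounds; growth inhibition was measured relative to vehicle-treated controls.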

[3] = NCI Yeast Anticancer Drug Screen. Data for the sgs1 mgt1 strain (AID 161);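 further: 0% = growth of cultures given vehicle only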; settings: S. cerevisiae sgs1 mgt1 strain, stronger effect = higher value
Procedure, shortened: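 Growth of a repair-deficient yeast mutant was monitored after compound treatment and expressed as inhibition relative to vehicle-treated cultures.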

[4] = NCI Yeast Anticancer Drug Screen. Data for the cln2 rad14 strain (AID 165);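 further: 0% = growth equal to vehicle treated cultures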; settings: S. cerevisiae cln2 rad14 strain, stronger effect = higher value
Procedure, shortened: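 Yeast carrying cln2 and rad14 alterations (cell cycle control and DNA damage repair) were exposed to compounds. Growth inhibition was measured against vehicle-treated controls.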

[5] = NCI Yeast Anticancer Drug Screen. Data for the bub3 strain (AID 167); settings: S. cerevisiae bub3 mutant strain, stronger effect = higher value
Procedure, shortened: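 Whole-cell yeast assay. The mutant strain was incubated with compounds, and growth inhibition was determined by comparison with vehicle-treated cells.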

[6] = NCI Yeast Anticancer Drug Screen. Data for the wt2 strain (AID 169);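 further: 0% = growth of vehicle-treated yeast cultures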; settings: S. cerevisiae wt2 strain growth inhibition, stronger effect = higher value
Procedure, shortened: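 Yeast cells were exposed to test compounds, and growth inhibition was measured relative to vehicle-treated controls.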

[7] = NCI Yeast Anticancer Drug Screen. Data for the mlh1 rad18 strain (AID 175); settings: S. cerevisiae mlh1 rad18 strain growth inhibition, stronger effect = higher value
Procedure, shortened: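 Growth inhibition of the yeast strain was measured after compound exposure and expressed relative to vehicle-treated controls. The strain carries defined defects in DNA damage repair.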

[8] = at 5.0 µM (retest, dose inferred, filed as 0.5)
[9] = at 50.0 µM (retest, dose inferred, filed as 5.0)

Measured: growth inhibition

Cc1c(C)c(CCl)c(C)c(C)c1CCl
inactive: [1]; [8] 53% | [3]; [8] 1% | [3]; [9] 43% | [4]; [8] 34% | [5]; [8] 14% | [5]; [9] 39% | [5]; at 50.0 µM 61.5% | [6]; at 1.2 µM 0% | [6]; at 3.7 µM 25% | [7]; [8] 66%
active: [1]; [9] 95% | [1]; at 50.0 µM 87.7% | [2]; [8] 71% | [2]; [9] 96% | [2]; at 50.0 µM 86% | [3]; at 50.0 µM 75.2% | [4]; [9] 84% | [4]; at 50.0 µM 72.5% | [6]; at 11.0 µM 71% | [6]; at 33.0 µM 82% | [6]; at 100.0 µM 83% | [7]; [9] 95% | [7]; at 50.0 µM 82%

COc1cc2c(cc1O)C1CN(C2)Cc2cc(OC)c(O)cc21
inactive: [1]; [8] -5% | [1]; [9] 67% | [1]; at 50.0 µM 51.4% | [2]; [8] -3% | [2]; at 50.0 µM 35% | [3]; [8] -11% | [3]; at 50.0 µM 30.3% | [4]; [8] 2% | [5]; [8] -2% | [5]; [9] 69% | [5]; at 50.0 µM 33.7%
active: [2]; [9] 78% | [3]; [9] 76% | [4]; [9] 75% | [4]; at 50.0 µM 79.2%

Cc1ccc(OC(=O)c2ccc(N)cc2O)cc1
inactive: [1]; [8] 48% | [1]; at 50.0 µM 45.1% | [2]; at 50.0 µM 68.2% | [3]; [8] -3% | [3]; at 50.0 µM 42.5% | [4]; [8] 39% | [4]; at 50.0 µM 42.2% | [5]; [8] 24% | [6]; at 1.2 µM 0% | [6]; at 3.7 µM -4% | [6]; at 11.0 µM 15% | [6]; at 33.0 µM 43% | [7]; [8] 33% | [7]; at 50.0 µM 53.3%
active: [1]; [9] 86% | [2]; [8] 83% | [2]; [9] 90% | [3]; [9] 93% | [4]; [9] 97% | [5]; [9] 90% | [5]; at 50.0 µM 77.7% | [6]; at 100.0 µM 86% | [7]; [9] 97%

CN(C)c1ccc(/C=C/c2cc[n+](C)c3ccccc23)cc1
96.6% (active) and 66.7% (inactive): [4]; at 50.0 µM
inactive: [1]; [8] -3% and -12% | [2]; [8] 0% and -25% | [3]; [8] 3% and -10% | [4]; [8] -2% and -5% | [5]; [8] -3% and -17%
active: [1]; at 50.0 µM 95.3% and 71.3% | [2]; [9] 93% and 83% | [2]; at 50.0 µM 97.9% and 86.2% | [3]; [9] 92% and 88% | [3]; at 50.0 µM 93.7% and 83.4% | [5]; [9] 85% and 83% | [5]; at 50.0 µM 97.5% and 82.8%
89% (active) and 57% (inactive): [4]; [9]
81% (active) and 53% (inactive): [1]; [9]

OC(CF)(c1ccc(Cl)cc1)c1ccc(Cl)cc1
inactive: [1]; [8] 37% | [2]; [8] 24% | [3]; [8] 6% | [4]; [8] 39% | [5]; [8] 1% | [6]; at 1.2 µM 16% | [6]; at 3.7 µM 16% | [6]; at 11.0 µM 17% | [7]; [8] 39%
active: [1]; [9] 74% | [1]; at 50.0 µM 90.3% | [2]; [9] 75% | [2]; at 50.0 µM 92.5% | [3]; [9] 91% | [3]; at 50.0 µM 92.8% | [4]; [9] 97% | [4]; at 50.0 µM 91.4% | [5]; [9] 91% | [5]; at 50.0 µM 91% | [6]; at 33.0 µM 93% | [6]; at 100.0 µM 99% | [7]; [9] 75% | [7]; at 50.0 µM 89%

CC(C)N1CSC(=S)N(Cc2ccccc2)C1
inactive: [1]; [8] 55% | [2]; [8] 46% | [3]; [8] -5% | [3]; at 50.0 µM 46.3% | [4]; [8] 56% | [4]; at 50.0 µM 19.5% | [5]; [8] 6% | [6]; at 1.2 µM 0% | [6]; at 3.7 µM 7% | [6]; at 11.0 µM 23% | [6]; at 33.0 µM 55% | [6]; at 100.0 µM 67% | [7]; [8] 30% | [7]; [9] 66% | [7]; at 50.0 µM 59.5%
active: [1]; [9] 91% | [1]; at 50.0 µM 77.7% | [2]; [9] 92% | [2]; at 50.0 µM 81.5% | [3]; [9] 98% | [4]; [9] 92% | [5]; [9] 92% | [5]; at 50.0 µM 88.2%

Cc1n(-c2ccccc2)c2c([n+]1Cc1ccc([N+](=O)[O-])cc1)C(=O)c1ccccc1C2=O
active: [1]; [9] 97% | [1]; at 50.0 µM 85.2% | [2]; [9] 98% | [2]; at 50.0 µM 89% | [3]; [9] 98% | [3]; at 50.0 µM 88.5% | [4]; [9] 92% | [4]; at 50.0 µM 85.2% | [5]; [9] 98% | [5]; at 50.0 µM 88.5% | [7]; [9] 96%
inactive: [1]; [8] 1% | [2]; [8] -7% | [3]; [8] -10% | [4]; [8] 1% | [5]; [8] -6% | [7]; [8] -8%

CCCCCCCCCCCCCCCCBr
inactive: [1]; [8] -1% | [1]; [9] 0% | [2]; [8] -2% | [2]; [9] 0% | [3]; [8] -2% | [3]; [9] 8% | [4]; [8] 4% | [4]; [9] 1% | [5]; [8] -2% | [5]; [9] -3%
active: [1]; at 50.0 µM 99.5% | [2]; at 50.0 µM 99.7% | [3]; at 50.0 µM 99.3% | [4]; at 50.0 µM 98.8% | [5]; at 50.0 µM 99.5%
